Experimental data taken from PubChem BioAssay (Tox21).
“And” between values parts separate entries of the source, which are not always exact repeats. Identical values can stand only once. Records with an inconclusive call do not appear. Entries that show only a call come without a potency. The source made the active and inactive calls. Unless noted, calls come from the whole dose curve; as a rule, active = well fitted curve in the direction sought with a large enough effect in the repeat runs; inconclusive = weak or mixed curves; inactive = no such curve, though single readings can be large; an effect the other way counts as inactive or inconclusive.

Legend:
[1] = qHTS assay to identify small molecule antagonists of the glucocorticoid receptor (GR) signaling pathway - cell viability counter screen (AID 720693); note: nearly all actives have a fitted effect of over 55% in size
[2] = qHTS assay for identifying genotoxic compounds that show differential cytotoxicity against isogenic chicken DT40 cell lines with known DNA damage response pathways - Rev3 mutant cell line (AID 743014); note: nearly all actives have a fitted effect of over 55% in size
[3] = qHTS assay for identifying genotoxic compounds that show differential cytotoxicity against isogenic chicken DT40 cell lines with known DNA damage response pathways - Rad54/Ku70 mutant cell line (AID 743015); note: nearly all actives have a fitted effect of over 60% in size
[4] = qHTS assay to identify small molecule antagonists of the androgen receptor (AR) signaling pathway - cell viability counter screen (AID 743033; note: nearly all actives have a fitted effect of over 45% in size)
[5] = biological target: Androgen receptor (Homo sapiens) (UniProt P10275); test: qHTS assay to identify small molecule antagonists of the androgen receptor (AR) signaling pathway (AID 743035; active = well fitted inhibition curve with a large enough effect in the signal ratio in the repeat runs, not every such curve was filed as active; the % refers to the signal ratio)
Method in brief: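 R1881 agonist challenge of a HEK293 UAS-beta-lactamase AR reporter line in the presence of compound (16 h, 37C); signal taken as FRET fluorescence after 2 h with LiveBLAzer B/G substrate at room temperature.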

[6] = biological target: Androgen receptor (Homo sapiens) (UniProt P10275); test: qHTS assay to identify small molecule agonists of the androgen receptor (AR) signaling pathway using the MDA cell line (AID 743040; note: nearly all actives have a fitted effect of over 20% in size); settings: MDA-kb2 AR-luc cells, MMTV luciferase, 16 h; activity change: at 70.3 µM (top of the series), hits give high values
Method in brief: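 Cell-based luciferase reporter: MDA-kb2, MMTV promoter (AR + GR response elements). 16 h compound exposure at 37C; ONE-Glo, 30 min RT, luminescence.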

[7] = qHTS assay to identify small molecule antagonists of the androgen receptor (AR) signaling pathway using the MDA cell line - cell viability counter screen (AID 743041; note: nearly all actives have a fitted effect of over 45% in size)
Method in brief: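 In this qHTS counter assay, fluorescence intensity after CellTiter-Fluor addition indicated viability of MDA-kb2 AR-luc cells given compounds and R1881 for 16 h at 37C.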

[8] = biological target: Androgen receptor (Homo sapiens) (UniProt P10275); test: qHTS assay to identify small molecule antagonists of the androgen receptor (AR) signaling pathway using the MDA cell line (AID 743042; note: nearly all actives have a fitted effect of over 55% in size)
Method in brief: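 MDA-kb2 cells (human breast carcinoma, stably carrying an MMTV-luciferase reporter responsive to AR and GR) were plated at 3,000 cells/well and preincubated 5 hr at 37C, then given compound plus R1881 agonist for 16 h. ONE-Glo luminescence was read.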

[9] = qHTS assay for identifying genotoxic compounds that show differential cytotoxicity against isogenic chicken DT40 cell lines with known DNA damage response pathways - wild type cell line (AID 743012); note: nearly all actives have a fitted effect of over 60% in size
Method in brief: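 Endpoint: CellTiter-Glo luminescence, 30 min RT. Cells: wild type DT40, 300/well. Exposure: compounds in DMSO, 40 h, 37 C/5% CO2, after ~0.5 h pre-incubation.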

[10] = biological target: Androgen receptor (Homo sapiens) (UniProt P10275); test: qHTS assay to identify small molecule agonists of the androgen receptor (AR) signaling pathway (AID 743036; active = well fitted activation curve with a large enough effect in the signal ratio in the repeat runs, with a control signal flat, not every such curve was filed as active; the % refers to the signal ratio)
Method in brief: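 Cell-based FRET reporter assay: HEK293 line with a UAS-beta-lactamase construct, compounds added in DMSO, 16 h exposure at 37C, then 2 h substrate step at room temperature and fluorescence intensity read.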
Potency is the fitted concentration of half-maximal effect.

Chain of Androgen receptor (Homo sapiens) (P10275 whole entry, looked up): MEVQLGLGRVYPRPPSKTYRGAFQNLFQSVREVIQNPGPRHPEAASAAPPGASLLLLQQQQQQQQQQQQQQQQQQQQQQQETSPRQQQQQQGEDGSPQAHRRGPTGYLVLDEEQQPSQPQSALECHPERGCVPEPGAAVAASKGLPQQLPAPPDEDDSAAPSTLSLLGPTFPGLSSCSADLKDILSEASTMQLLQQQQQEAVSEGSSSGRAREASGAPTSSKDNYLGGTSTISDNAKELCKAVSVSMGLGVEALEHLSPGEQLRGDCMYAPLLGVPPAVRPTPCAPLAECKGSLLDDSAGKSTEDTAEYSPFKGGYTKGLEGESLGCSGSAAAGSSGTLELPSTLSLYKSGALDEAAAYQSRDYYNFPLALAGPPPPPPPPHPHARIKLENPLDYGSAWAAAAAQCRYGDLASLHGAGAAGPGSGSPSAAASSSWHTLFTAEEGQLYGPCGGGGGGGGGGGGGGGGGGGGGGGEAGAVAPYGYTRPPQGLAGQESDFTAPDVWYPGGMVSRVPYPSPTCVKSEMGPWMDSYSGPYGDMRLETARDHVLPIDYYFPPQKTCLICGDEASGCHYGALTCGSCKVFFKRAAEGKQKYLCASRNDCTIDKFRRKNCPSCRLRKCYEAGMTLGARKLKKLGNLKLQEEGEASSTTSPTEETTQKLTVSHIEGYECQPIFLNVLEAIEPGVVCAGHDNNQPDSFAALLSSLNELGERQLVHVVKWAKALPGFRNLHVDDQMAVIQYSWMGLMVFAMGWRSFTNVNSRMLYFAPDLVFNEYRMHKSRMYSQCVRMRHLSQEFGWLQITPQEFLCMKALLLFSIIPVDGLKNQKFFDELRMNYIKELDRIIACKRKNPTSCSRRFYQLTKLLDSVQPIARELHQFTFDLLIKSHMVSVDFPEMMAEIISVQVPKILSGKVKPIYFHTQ

Compound	Potency [1]	Potency [2]	Potency [3]	Potency [4]	Potency [5]	Potency [6]	Potency [7]	Potency [8]	Potency [9]	Potency [10]	activity change [6]
C[CH2][Hg][S]c1ccccc1C(=O)O	7.56 µM (active) and 6.16 µM (active)	596 nM (active) and 137 nM (active)	266 nM (active) and 109 nM (active)	10.7 µM (active) and 4.9 µM (active)	9.52 µM (active) and 3.09 µM (active)	inactive	9.87 µM (active) and 8.63 µM (active)	9.44 µM (active) and 7.7 µM (active)	–	–	–
CC(C)CCCCCCCOC(=O)c1ccccc1C(=O)OCCCCCCCC(C)C	inactive	–	inactive	inactive	–	–	inactive	–	inactive	–	–
O=C(O)COc1cc(Cl)c(Cl)cc1Cl	inactive	inactive	inactive	inactive	inactive	inactive	inactive	inactive	–	–	–
CCOC(=O)C1OC1(C)c1ccccc1 (centres undefined)	inactive	inactive	inactive	inactive	–	–	inactive	–	–	–	–
NCCc1cc(O)c(O)cc1O	inactive	–	–	inactive	–	–	inactive	–	23.7 µM (active)	–	–
O=[N+]([O-])O[C@H]1CO[C@H]2[C@@H]1OC[C@H]2O[N+](=O)[O-]	inactive	inactive	inactive	inactive	–	–	inactive	–	–	–	–
O=C(N/N=C/c1ccc([N+](=O)[O-])o1)c1cc([N+](=O)[O-])cc([N+](=O)[O-])c1O	inactive	–	inactive	–	–	–	–	–	inactive	–	–
O=C(O)C(F)(F)C(F)(F)C(F)(F)C(F)(F)C(F)(F)F	inactive	–	inactive	inactive	–	–	inactive	–	inactive	–	–
C[N+]1(CCC(C(N)=O)(c2ccccc2)c2ccccc2)CCCCC1	inactive	inactive	inactive	inactive	–	–	inactive	–	–	–	–
CC(C)c1ccc(NC(=O)N(C)C)cc1	inactive	68.5 µM (active)	–	inactive	–	–	inactive	–	inactive	–	–
CCCCCBr	inactive	inactive	inactive	inactive	inactive	inactive	inactive	inactive	–	inactive	–
C[C@]12C=CC3=C4CCC(=O)C=C4CC[C@H]3[C@@H]1CC[C@@H]2O	24.4 µM (active)	68.1 µM (active)	60.7 µM (active)	inactive	–	–	inactive	inactive	–	0.0027 µM (active)	189% (active)
CN1CC[C@]23c4c5ccc(O)c4O[C@H]2[C@@H](O)CC[C@H]3[C@H]1C5	inactive	–	inactive	inactive	–	–	inactive	–	inactive	–	–
CCCC(C)(COC(N)=O)COC(=O)NC(C)C (centres undefined)	inactive	inactive	inactive	inactive	–	–	inactive	–	–	–	–
N#CC1(N=NC2(C#N)CCCCC2)CCCCC1	inactive	inactive	inactive	inactive	–	–	inactive	–	–	–	–
CCC1(CCC(C)C)C(=O)NC(=O)NC1=O	inactive	inactive	inactive	inactive	inactive	inactive	inactive	inactive	–	–	–
FC(Cl)(Cl)C(F)(Cl)Cl	inactive	inactive	inactive	inactive	–	–	inactive	–	–	–	–
CCC1(CC)C(=O)NC(=O)NC1=O	inactive	inactive	inactive	inactive	–	–	inactive	–	–	–	–
CCCCCl	inactive	inactive	inactive	inactive	–	–	inactive	–	–	–	–

Compound	Potency [1]	Potency [2]	Potency [3]	Potency [4]	Potency [5]	Potency [6]	Potency [7]	Potency [8]	Potency [9]	Potency [10]	activity change [6]
O=C(O)C(F)(F)C(F)(F)C(F)(F)C(F)(F)C(F)(F)C(F)(F)C(F)(F)C(F)(F)F	inactive	inactive	inactive	inactive	–	–	inactive	–	–	–	–
CCOc1cccc(C2(N3CCN(c4ccccc4)CC3)CCC(C)CC2)c1 (centres undefined)	inactive	–	–	inactive	–	–	inactive	–	inactive	–	–
CCNC(=O)NC(=O)/C(C#N)=N/OC	inactive	inactive	inactive	inactive	–	–	inactive	–	–	–	–
O=C(O)C(Cl)(Cl)Br	inactive	inactive	inactive	inactive	–	–	inactive	–	–	–	–
CN1C(=O)CN=C(c2ccccc2)c2cc([N+](=O)[O-])ccc21	inactive	inactive	–	inactive	–	1.88 µM (active)	inactive	inactive	inactive	inactive	–
CN1C[C@H](C(=O)N[C@]2(C)O[C@@]3(O)[C@@H]4CCCN4C(=O)[C@H](Cc4ccccc4)N3C2=O)C=C2c3cccc4[nH]cc(c34)C[C@H]21	inactive	23.7 µM (active) and 27.4 µM (active) and 18 µM (active)	9.44 µM (active) and 13.7 µM (active) and 10.1 µM (active)	inactive	–	–	inactive	–	–	–	–
CCC1(C2=NCCN2)Cc2ccccc2O1 (centres undefined)	inactive	5.31 µM (active)	6.68 µM (active)	inactive	19 µM (active)	inactive	inactive	inactive	–	23.9 µM (active)	–
CC(C)(C)OOC(C)(C)CCC(C)(C)OOC(C)(C)C	inactive	68.6 µM (active)	inactive	inactive	–	–	inactive	–	–	–	–
COCc1cnc(C2=NC(C)(C(C)C)C(=O)N2)c(C(=O)O)c1 (centres undefined)	inactive	inactive	inactive	inactive	inactive	inactive	inactive	inactive	–	inactive	–
c1ccc2c(c1)sc1ccccc12	inactive	–	inactive	inactive	–	–	inactive	–	inactive	–	–
CCOP(=S)(S)OCC	inactive	inactive	inactive	inactive	inactive	inactive	inactive	inactive	–	–	–
CCCC[P+](CC)(CCCC)CCCC (tested in a mixture with another compound)	inactive	17.4 µM (active)	12.3 µM (active)	inactive	–	–	inactive	–	–	–	–
CC(C)(C)CC(C)(C)c1ccc(O)cc1	24.5 µM (active)	11.9 µM (active) and 19.3 µM (active)	27.3 µM (active)	inactive	–	inactive	–	inactive	–	–	–
CN(C)N	inactive	inactive	inactive	inactive	inactive	inactive	inactive	inactive	–	inactive	–
COC(=O)Cc1ccccc1	inactive	inactive	inactive	inactive	–	–	inactive	–	–	–	–
CN(C1CCCCC1)C1CCCCC1	inactive	9.69 µM (active)	17.2 µM (active)	inactive	inactive	inactive	inactive	inactive	–	inactive	–
CC(C)c1ccc(OP(=O)(Oc2ccc(C(C)C)cc2)Oc2ccc(C(C)C)cc2)cc1	inactive	61.6 µM (active) and 27.3 µM (active)	69.1 µM (active) and 54.5 µM (active) and 21.7 µM (active)	inactive	–	–	–	–	–	–	–
NC(=O)CF	inactive	inactive	inactive	inactive	–	–	inactive	–	–	–	–
